From PubChem BioAssay (NCATS) come the findings set out here.

The structures appear in SMILES notation. Where “and” joins values, the source holds several entries; their conditions need not be identical. Identical values can stand only once. Unmarked numbers belong to inactive results.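 How the source made its calls: active means calcium activation more than 3 SD above the typical response in the agonist read; inactive means the rest.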

Chain of Thyrotropin-releasing hormone receptor (Homo sapiens) (P34981 whole entry, looked up): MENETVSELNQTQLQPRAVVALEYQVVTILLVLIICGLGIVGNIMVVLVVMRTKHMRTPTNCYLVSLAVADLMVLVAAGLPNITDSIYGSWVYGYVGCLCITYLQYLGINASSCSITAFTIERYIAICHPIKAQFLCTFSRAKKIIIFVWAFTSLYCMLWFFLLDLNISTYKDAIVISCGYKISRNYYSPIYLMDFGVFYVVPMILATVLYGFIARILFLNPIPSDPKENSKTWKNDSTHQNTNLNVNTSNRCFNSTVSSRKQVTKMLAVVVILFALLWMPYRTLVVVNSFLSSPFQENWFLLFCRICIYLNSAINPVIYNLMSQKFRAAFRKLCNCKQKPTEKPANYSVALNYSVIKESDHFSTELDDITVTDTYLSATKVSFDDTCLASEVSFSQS

The target in this assay is Thyrotropin-releasing hormone receptor (Homo sapiens) (UniProt P34981). Put plainly: qHTS for Small Molecule Agonists and Allosteric Enhancers of Human TRH Receptor: Validation Screen for Agonists (AID 493127).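 Further: intracellular calcium rise by fluo-8 fluorescence before TRH EC20 addition; 0% is about no effect.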 The following applies: TRH receptor agonist cell assay; at 2 µM; hits give high values. An excerpt:
NIH Chemical Genomics Center [NCGC]
NIH Molecular Libraries Probe Centers Network [MLPCN]
Assay Submitter (PI): Marvin Gershengorn
This project aims to identify small drug-like molecules that activate (agonists) the thyrotropin releasing hormone (TRH) receptor (TRHR) or enhance its TRH-stimulated activity (allosteric enhancers). TRHR, a drug-accessible cell surface receptor expressed in specific brain regions, and its ligand TRH have been implicated in several central nervous system disorders, including depression and anxiety. Small molecule TRHR agonists or allosteric enhancers that are metabolically stable and able to cross the blood-brain barrier might serve as probes to elucidate the roles of brain TRH receptors in animal models, and might be valuable as lead compounds for the development of drugs to treat patients with central nervous system disorders.
Upon TRHR-Gq activation in TRHR cells, intracellular calcium is released from stores in the endoplasmic reticulum. […] This validation screen measures compound-induced activation of calcium release.
For the HTS assay freshly prepared cells are plated at a density of 2000/well in 3 ul of complete DMEM medium containing 10% serum in 1536-well plates and cultured over night at 37 C in a humidified incubator with 5% CO2. The next day, 2 ul of a no wash calcium dye (ABD Bioquest) was added to the cells and plates were incubated at room temperature for 1 hour. For the assay, assay plates were loaded into the FDSS kinetic plate reader. A 10 cycle (1 second/cycle) baseline measurement is taken and then the FDSS online 1536 pintool delivers 23 nl of compound library (as well as TRH controls) to the plate. The plate is measured for kinetically at 1 cycle/sec for 180 seconds and is considered to be the agonist portion of the assay (eg, compounds which activate a positive calcium response during this portion are flagged as potential agonists). Following the 180 second read, 1 ul of either an EC20 (positive modulation assay) is delivered by an onboard pipette head. Measurements are taken kinetically for an additional 180 seconds.
TRHR FDSS Screening Protocol
1. Reagent, 3 uL 2000 cells/well 1536 TC treated Black plate in media containing 10% FCS
2. Time, 18 hours, 33.5C 5% CO2 (cells grown at 37C)
3. Reagent, 2 uL ABD fluo-8 Ca dye
4. Time, 30 min-1.5hrs hours, Room temp (6 plates/batch)
5. Detector, EX 480/EM 530C, FDSS 10 cycles baseline (1sec/cycle)
6. Compound, 23 nL of stock solution from library
7. Detector, EX 480/EM 530C, FDSS 230 cycles (1sec/cycle) Agonist mode
8. Compound, 1 ul EC20 of TRH made up in HEPES HBSS, 10 nM final
9. Detector, EX 480/EM 530C, FDSS 100 cycles (1sec/cycle) Potentiator mode
`CC/C(=C(\c1ccccc1)c1ccc(OCCN(C)C)cc1)c1ccccc1`: the activation was -2.75%.

As for `O=c1cc(-c2ccc(O)cc2)oc2cc(O)cc(O)c12`, the activation is 0.5%.

Regarding `CCCCC1C(=O)N(c2ccccc2)N(c2ccccc2)C1=O`, the activation is 1.38%.

As to `CN(C)CCC(c1ccccc1)c1ccccn1` (configuration not stated), the activation is 1.44%. To `CC1=C(/C=C/C(C)=C/C=C/C(C)=C/C(=O)Nc2ccc(O)cc2)C(C)(C)CCC1` belongs -0.438%; to `CC(C)NCC(O)COc1cccc2[nH]ccc12` (configuration not stated), -0.25%.

Consider `CC1(C)CCC2=C(O1)c1ccccc1C(=O)C2=O`, for which the activation is -3.69%. As for `COc1cccc(-c2cc(=O)c3ccccc3o2)c1N`, the activation was -3.44%.

In the case of `O=C1NC(=O)C(c2ccccc2)(c2ccccc2)N1`, the activation is 0.438%. As for `Clc1ccc(Cn2c(CN3CCCC3)nc3ccccc32)cc1`, the activation was -8.12%.

On to `NCCS`, for which the activation was 1.25%.

Turning to `Cc1cccc(C)c1OCC(C)N` (configuration not stated), the activation is 0.438%. Turning to `CC(=O)c1ccc(S(=O)(=O)NC(=O)NC2CCCCC2)cc1`, the activation was 0.188%.

Turning to `COC(=O)[C@@H]1[C@H]2C[C@H]3c4[nH]c5ccccc5c4CCN3C[C@@H]2CC[C@@H]1O`, the activation was 0.625%.

Consider `CC(=O)CCCCn1c(=O)c2c(ncn2C)n(C)c1=O`, for which the activation was -2.31%. To `COc1ccccc1N1CCN(CCCNc2cc(=O)n(C)c(=O)n2C)CC1` belongs -2.81%; to `O=C1NCC2(CCN(CCc3ccccc3)CC2)O1`, 0.562%; to `CCN(CC)CCOC(=O)c1ccc(N)cc1`, -0.312%.

As for `CCN(CC)C(=O)c1ccc(O)c(OC)c1`, the activation was 0.938%.

On to `O=C(O)CCc1nc(-c2ccccc2)c(-c2ccccc2)o1`, for which the activation was -0.125%. To `C[N+](C)(C)CCCCCC[N+](C)(C)C` belongs 0.625% and 0.562%. As for `CCN1CCC[C@H]1CNC(=O)c1cc(S(N)(=O)=O)ccc1OC`, the activation was 1%.
